This is a sample that favours compounds with a hit; in the whole collection about 20% have one here.
Pf growth 48h: inhibits P. falciparum growth in the first generation, 48 h; P. falciparum luciferase growth in erythrocytes, 48 h; Potency, µM (series often up to 28.7 µM), most hits filed as inhibitors; 5.9% of 310,000 active
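First compound was added to culture medium, then infected red cells at 0.1% parasitemia and 2% hematocrit (final). After incubation at 37 C under 5% CO2, luciferase detection reagent was dispensed and light output recorded.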
Shiga inhibitor: Shiga toxin inhibition; Vero cells, Shiga toxin protein synthesis inhibition reporter; 9.2% of 290,000 active; inhibition, % at 38.7 µM; in the data active = inhibition mostly above about 28%, no sharp cut-off; inactive = mostly below about 43%
Pf growth 96h: inhibits malaria parasite growth, 96 h; Potency, µM (doses to about 28.7 µM), usual class: inhibitors; P. falciparum luciferase reporter growth, 96 h; 6.9% of 320,000 active
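Parasite growth measured via integrated firefly luciferase reporter in P. falciparum. Infected erythrocytes at 2% hematocrit, 0.05% parasitemia final were treated 96 hours at 37 C under 5% CO2, and luminescence was read.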
CHX counter: counter-screen for Shiga toxin inhibitors: cycloheximide protein synthesis inhibition; max response, %; 12% of 300,000 active; cell reporter, cycloheximide protein synthesis inhibition counterscreen; in the data active = max response mostly above about 13%, no sharp cut-off; inactive = mostly below about 14%; also: read at 38.3 µM for the half of the compounds with a filed dose
HCMV antiviral: blocks human cytomegalovirus replication. activity change, negative = inhibition, % at 57.5 µM. AID 1259415. 4.5% of 410,000 active. HFF cells, HCMV-luciferase reporter, 72 h; stronger effect = lower value; in the data active = activity change below about -60%; inconclusive = no clear call, values can overlap the other calls; inactive = above about -39%
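Compounds were evaluated in HFFs infected with an HCMV luciferase reporter virus (MOI 1 PFU/cell). Luciferase in lysates collected 72 h post infection served as the replication measure.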
Of the large screens only hits and unclear results are named; the others gave an inactive call; ! = not confirmed by another sample. Unless noted, calls follow the shape of the dose curve; as a rule, active = well fitted inhibition curve with a large enough effect; inconclusive = small, poorly fitted or top-dose-only effect, or another doubt; inactive = no such curve, though single readings can be large or run the other way.

CC(=O)NCCc1csc(-c2ccccc2)n1	Pf growth 96h inconclusive, CHX counter 16.0
CCN(CC)c1ccc2c(c1)C(=O)N(C)C2=O	Shiga inhibitor 72.2, CHX counter 33.4
Cc1nn(C)c(C)c1NC(=O)COc1ccc(F)cc1Br	none (no result: Pf growth 48h, Shiga inhibitor, Pf growth 96h, CHX counter)
Cc1ccc(C(=O)OCC(=O)NCCC2=CCCCC2)s1	HCMV antiviral inconclusive
Oc1c(Cl)cc(Cl)cc1C1=NNC(c2ccc(Cl)cc2)C1 (centres undefined)	Shiga inhibitor 73, CHX counter 31 (no result: HCMV antiviral)
CCN(CC)C(=O)C1=C(C)N(CCC2=CCCCC2)C(=O)C(CC(=O)NCCN2CCOCC2)C1 (centres undefined)	none (no result: Pf growth 48h, Shiga inhibitor, Pf growth 96h, CHX counter)
Oc1cc2c(cc1CN1CCN(c3ccccc3)CC1)CCC2	Pf growth 48h 1.7µM, Pf growth 96h 2.6µM
COc1ccccc1NC(=O)C(=O)Nc1ccccn1	Shiga inhibitor 93.9, CHX counter 76.3
O=C(NCc1cccs1)c1noc2c1CCCCC2	Shiga inhibitor 54, Pf growth 96h inconclusive, CHX counter 23
CCN1CCN(Cc2ccc(NC(=O)c3cc(NC(=O)c4ccno4)cc(OC)c3)cc2C(F)(F)F)CC1	Pf growth 48h inconclusive, Pf growth 96h 0.828µM
O=C(NCc1ccco1)c1cc(-c2cccc(Cl)c2)on1	Shiga inhibitor 38, CHX counter 33
COc1cc2nc(CN3CCN(S(=O)(=O)c4c(F)cccc4F)CC3)[nH]c(=O)c2cc1OC	Pf growth 48h 10µM, Pf growth 96h inconclusive, HCMV antiviral inconclusive (no result: Shiga inhibitor, CHX counter)
Cc1ccc(S(=O)(=O)N2CCCC2C(=O)NCc2ccc3c(c2)OCO3)cc1 (centres undefined)	Pf growth 48h inconclusive, Pf growth 96h inconclusive
Cc1ccc(C(=O)CSc2nnc(COc3cccc4cccnc34)o2)cc1	Pf growth 48h inconclusive, Pf growth 96h 3.3µM
CC1CCCC(C)N1C(=O)c1cc(-c2ccc3c(c2)OCO3)on1 (centres undefined)	Shiga inhibitor 78, CHX counter 54
O=c1ccc2ccccc2n1Cc1cccc(F)c1	Pf growth 96h inconclusive, HCMV antiviral -62.3
O=C(Nc1cccc(-c2cccc(Cl)c2)c1)C1CCN(Cc2ccc(CO)o2)CC1	Pf growth 96h inconclusive, HCMV antiviral inconclusive
O=C1c2ccccc2C(=O)N1CCCc1c[nH]c2ccccc12	CHX counter 17
CCCNC(=O)C1CCN(c2ccc(S(=O)(=O)N3CCOCC3)cc2Cl)CC1	Pf growth 48h 13µM, Pf growth 96h inconclusive
COc1ccc(/C=C2\SC(=S)N(CCC(=O)Nc3ccc(C(=O)O)cc3)C2=O)cc1	none (no result: Shiga inhibitor)
COc1ccc(OC)c(S(=O)(=O)NCc2csc(-c3ccccc3)n2)c1	none
CC(=O)Nc1ccc(Cc2nc3c([nH]2)c(=O)n(C)c(=O)n3C)cc1	none (no result: HCMV antiviral)
COc1ccc2oc(C(=O)OCC(=O)NCCN3C(=O)CSC3=O)c(C)c2c1	none
O=C(NCc1ccncc1)c1ccccc1Nc1ccc(SC(F)F)cc1	Pf growth 48h inconclusive, Pf growth 96h inconclusive
CS(=O)(=O)N1CCC(C(=O)Nc2ccc(Oc3ccccc3)cc2)CC1	none
CCCCN(CC)CCCNC(=O)c1ccc2c(c1)NC(=O)CN2C	none (no result: Pf growth 48h, Shiga inhibitor, Pf growth 96h, CHX counter)
Cc1ccccc1Cn1c(=O)n(CCCCC(=O)NCCc2ccccc2)c(=O)c2ccccc21	none (no result: Pf growth 48h, Shiga inhibitor, Pf growth 96h, CHX counter)
Cn1nnnc1Sc1ncnc2scc(-c3ccc(C#N)cc3)c12	Pf growth 48h 4.65µM, Pf growth 96h 1.85µM, HCMV antiviral -94.1 (no result: Shiga inhibitor, CHX counter)
CC1=Nc2cc(C(=O)N3CCCC3)ccc2Sc2c(C)ccc(C)c21	Pf growth 48h inconclusive, HCMV antiviral -99.6
COc1ccc2nc(/C(C#N)=C\c3ccc(C(=O)O)cc3)[nH]c2c1	none
COc1ccc(-c2csc3nc[nH]c(=O)c23)cc1OC	none
CC(CN1CCCCC1)C(=O)NNC(=O)C12CC3CC(CC(C3)C1)C2 (centres undefined)	Pf growth 96h 11.7µM
N#CCc1nc2ccc(S(=O)(=O)N3CCOCC3)cc2s1	Pf growth 48h 15µM, Pf growth 96h 13µM
Nc1nnc(SCCOc2cccc(Br)c2)s1	none
Cc1ccc2nc(N(CCCN(C)C)C(=O)c3ccc4c(c3)CCCC4)sc2c1	Pf growth 48h 10µM, Pf growth 96h 1.9µM, HCMV antiviral -77
CC(=O)c1cccc(NC(=O)c2noc3c2CC(C)CC3)c1 (centres undefined)	none (no result: Pf growth 48h, Shiga inhibitor, Pf growth 96h, CHX counter)
CSc1ccccc1C(=O)N1CCCC(CNC(=O)c2ccc(F)cc2)C1 (centres undefined)	HCMV antiviral inconclusive
CCN1CCN(Cc2ccc(NC(=O)c3cc(NC(=O)c4cc5cccc(OC)c5o4)cc(OC)c3)cc2C(F)(F)F)CC1	Pf growth 48h 0.828µM, Pf growth 96h 0.294µM, HCMV antiviral -101.7!
O=C(NCCN1CCOCC1)c1cc(-c2ccc(Cl)s2)nc2ccccc12	none
Cc1ccc(SCC(=O)NC2CCCCCC2)cc1	Shiga inhibitor 67, CHX counter 30
CCOC(=O)C[n+]1c(C)ccc2c1CCC2	Pf growth 96h 8.3µM
C/C(CC(=O)Nc1ccc(F)cc1)=N\NC(=O)Cc1csc(N)n1	none
COCCN1C(=S)N[C@@H](c2ccccc2)C(C(=O)OC)=C1C	Pf growth 48h inconclusive (no result: HCMV antiviral)
CCOc1ccccc1CN1CCCC(CNS(=O)(=O)c2ccc(OC)cc2)C1 (centres undefined)	Pf growth 48h inconclusive
CCC1Nc2ncnc(N3CCN(c4ccccc4)CC3)c2N(Cc2ccc(OC)cc2)C1=O (centres undefined)	Pf growth 48h 12µM, Pf growth 96h 12µM (no result: Shiga inhibitor, CHX counter)
CCOc1ccc2nc(NC(=O)C3CCCN(S(=O)(=O)c4cccc5nonc45)C3)sc2c1 (centres undefined)	Pf growth 96h inconclusive (no result: Pf growth 48h)
CCOc1cc(/C=C(/C#N)c2nc3ccccc3[nH]2)ccc1Oc1ccc([N+](=O)[O-])cn1	Pf growth 48h inconclusive, Pf growth 96h 2.3µM, CHX counter 11
CC1CCN(S(=O)(=O)c2cccc(C(=O)NC3CCS(=O)(=O)C3)c2)CC1 (centres undefined)	none (no result: Pf growth 48h, Shiga inhibitor, Pf growth 96h, CHX counter)
CCCN(CCC)CCN1C(=O)C2C(C(=O)Nc3cccc(SC)c3)C3C=CC2(O3)C1C(=O)NC1CCCCC1 (centres undefined)	Pf growth 48h 3.7µM
Cc1cccc(C)c1NC(=S)N(Cc1ccccc1)Cc1cccnc1	Pf growth 48h inconclusive
CCCNC(=O)C1Cc2cc(S(=O)(=O)N3CCCCCC3)ccc2N1C(C)=O (centres undefined)	none (no result: Pf growth 48h, Shiga inhibitor, Pf growth 96h, CHX counter)
CCCc1cc(N2CCOCC2)n2nc(C)c(-c3ccccc3)c2n1	CHX counter 18
Cc1[nH]c2ccccc2c1SCC(=O)NC1CCCCC1	HCMV antiviral -64
CCc1cc2c(cc3c(=O)n(CC(=O)N4CCN(c5cccc(C)c5C)CC4)nc(CC)n32)s1	none (no result: Pf growth 48h, Shiga inhibitor, Pf growth 96h, CHX counter)
COc1ccccc1CN(C(=O)CCl)C(C(=O)NC1CCCCC1)c1ccncc1 (centres undefined)	Pf growth 48h inconclusive, Pf growth 96h inconclusive (no result: HCMV antiviral)
COc1ccc(-c2nc(C)c(CCNC(=O)c3cccc(C)c3)s2)cc1OC	none (no result: Pf growth 48h, Shiga inhibitor, Pf growth 96h, CHX counter)
O=C(O)c1cccc(N/N=C/c2cc(Br)cc(Br)c2O)c1	Shiga inhibitor 126, Pf growth 96h inconclusive, CHX counter 51
